Assay results published in PubChem BioAssay (NCATS).
Results filed as inconclusive are left out. Unmarked numbers belong to inactive results. The call rests on the fitted dose curve; in most records, active means well fitted inhibition curve with a large enough effect; inconclusive means small, poorly fitted or top-dose-only effect; inactive means flat fitted curve, though single readings scatter.

Each compound was assayed against Calcium and integrin-binding protein 1 (Homo sapiens) (UniProt Q99828) (assay: Primary qHTS for Identification of Calcium Integrin Binding Protein 1 (CIB1) Competitor (AID 1508620; further: top concentration of the series differs between compounds)). Settings: CIB1-GST / FITC-alphaIIb peptide fluorescence polarization; series mostly up to 114 µM; activity change, negative = inhibition: at the top concentration.
Sequence of Calcium and integrin-binding protein 1 (Homo sapiens) (Q99828 whole entry, looked up): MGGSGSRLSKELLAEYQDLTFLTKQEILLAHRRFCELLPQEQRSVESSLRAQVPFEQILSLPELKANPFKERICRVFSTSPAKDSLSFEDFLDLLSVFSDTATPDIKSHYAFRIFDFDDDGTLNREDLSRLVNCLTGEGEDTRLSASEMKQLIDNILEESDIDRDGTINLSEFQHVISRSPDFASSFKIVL
Summary of the method: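 Fluorescence polarization competition: GST-tagged CIB1 (1 uM final) preincubated with compound 15 min at room temperature, then FITC-labelled alphaIIb peptide (100 nM final) added. After 15 min at room temperature, polarization read at Ex 480/Em 540.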
On the % scale 0 is the no-effect control and ±100 the full control effect.

In order of rising “activity change, negative = inhibition” value:
1. O=C1CCCC2=C1C1(CCC1)N=C(Nc1nc3ccccc3o1)N2  -22.2%
2. Clc1cccc(-c2nc(-c3ccc(-c4nn[nH]n4)cc3)no2)c1  -16.1%
3. Cc1cc(NS(=O)(=O)c2ccc(NC(=O)Cc3cccc(Cl)c3)cc2)no1  -13.8%
4. CCn1cnc2c(Nc3ccc(CCC(=O)N=C(N)N)cc3)nc(C#N)nc21  -6.44%
5. COc1ccc(O)c(CNc2ccc(S(=O)(=O)Nc3nccs3)cc2)c1  -5.14%
6. c1nc(NCC2CCCCO2)c2cc(-c3ccc4c(c3)OCO4)ccc2n1 (stereo not given)  -4.09%
7. C=CCNc1oc(C2CCCC2)nc1C#N  -3.27%
8. Cc1ccc(C2N=C(Nc3nc4ccccc4o3)NC3=C2C(=O)CCC3)cc1 (stereo not given)  -2.38%
9. Cc1cc2c(s1)c(C#N)c(C(=O)NCc1ccccc1F)n2C  -1.97%
10. O=[S+]([O-])(c1ccc2c(c1)OCCO2)N1CCN([S+](=O)([O-])c2ccccc2Br)CC1  -1.82%
11. CCOC(=O)c1ccc2c(c1)c(C(C)=O)c(C)n2-c1ccc(OC)cc1  -1.8%
12. c1nc(OCc2cnc[nH]2)c2cc(-c3ccc4c(c3)OCO4)ccc2n1  -1.62%
13. CC(=O)N(C(C)=O)n1c(C)nc2sc3c(c2c1=O)CCNC3  -1.44%
14. O=C1CCc2cc(S(=O)(=O)Nc3ccccc3F)ccc2N1  -1.24%
15. Cc1cc(C)nc(NC(=S)N2CCN(c3ccc([N+](=O)[O-])c4cccnc34)CC2)c1  -1.18%
16. Cc1cc2c(s1)c1cnn(Cc3ccc(SC(F)(F)F)cc3)c(=O)c1n2C  -0.619%
17. O=C(CNC(=O)c1cccc(Cl)c1)OC(C(=O)Nc1cc(C(F)(F)F)ccc1Cl)c1ccccc1 (stereo not given)  -0.117%
18. O=C(Nc1ccc(Cl)c(Cl)c1)Nc1ccnc(-c2ccncc2)n1  0.417%
19. Cc1cc(-c2nnc3n2CCCC3)c(C)n1-c1ccccc1  0.923%
20. COc1cccc(C2c3c(ncn(-c4ccccc4Br)c3=N)Oc3ccc4ccccc4c32)c1 (stereo not given)  0.941%
21. Cc1ccc(S(=O)(=O)Nc2cccc3ccc(C)nc23)cc1  1.08%
22. N#CN1CCC(NC(=O)c2cccc(F)c2)CC1  1.08%
23. COc1ccc(C2=Nn3c(nnc3-c3cc(OC)ccc3OC)SC2)c(OC)c1  1.36%
24. Cc1cc2c(s1)c1cnn(Cc3ccc(-n4cncn4)cc3)c(=O)c1n2C  1.36%
25. Cc1cc2c(s1)c1cnn(Cc3ccc4ccccc4c3)c(=O)c1n2C  1.5%
26. FC(F)(F)c1ccccc1-c1nc(NCc2ccc(Cl)c(Cl)c2)c2ccccc2n1  1.84%
27. COc1cccc(-c2ccc(CNc3ccc(N4CCN(C(=O)OC(C)(C)C)CC4)cc3)o2)c1  2.18%
28. Clc1ccc(CN(CCCNc2ncnc(NCCCc3cnc[nH]3)n2)c2ccc(Br)cn2)cc1Cl  2.63%
29. Cc1cc2c(s1)c1cnn(Cc3c(F)cc(F)cc3F)c(=O)c1n2C  2.74%
30. Cc1nc(C)c(-c2ccc3ncnc(NCCc4cnc[nH]4)c3c2)s1  3.06%
31. CC(=O)Nc1cccc(S(=O)(=O)Nc2ccc(C)c(C)c2)c1  4.3%
32. COc1ccc(Nc2nc(C#N)nc(NC3CCCC3)n2)cc1  4.3%
33. CC(=O)c1ccc(-c2csc(N3CCC(C(N)=O)CC3)n2)cc1  4.43%
34. CN1CCCC1CCNc1ncnc2ccc(-c3ccc4c(c3)OCO4)cc12 (stereo not given)  4.66%
35. O=S(=O)(Nc1ccc2ccccc2c1)c1ccc(NCc2ccc(Br)cc2O)cc1  5.66%
36. O=C(Nc1nnc(-c2ccncc2)s1)Nc1ccc(Cl)c2ccccc12  5.71%
37. O=C(Nc1nnc(-c2ccncc2)s1)Nc1cccc2ccccc12  6.38%
38. O=C(Nc1cc(F)cc(F)c1)Nc1nnc(-c2ccncc2)s1  8.45%
39. c1nc(NCC2CCCC2)c2cc(-c3ccc4c(c3)OCO4)ccc2n1  10.5%
40. Cc1cc(C)nc(NCc2ccc(O)c3ncccc23)c1  19.8%
